POLB inh – inhibitors of human DNA polymerase beta | Pol beta primer extension/strand displacement, fluorescence kinetic | Potency, µM (highest dose often 114 µM), inactives show at the top dose activity change, negative = inhibition, hits mostly inhibitors | P06746 | 340,000 tested, 1.3% active; note: % is set by controls: 0 for no effect and ±100 for the full control effect
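Human Pol beta at 10 nM; strand-displacement substrate 50 nM final. Compound exposure 15 min at room temperature before start, reaction 10 min at room temperature.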
POLI inh – blocks human DNA polymerase iota activity. Potency, µM (top dose mostly 115 µM), for the others: top-dose activity, negative = inhibition, hits mostly inhibitors. Pol iota fluorescent replication assay, 10 min. 390,000 tested, 1% active
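Fluorescent replication assay read twice, at 0 min and 10 min after adding 50 nM (final) substrate. Enzyme (10 nM) and compounds were first incubated 15 min at room temperature; enzyme-free buffer wells were negative controls.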
FEN1 inh – human FEN1 inhibition. P39748. Recombinant FEN1 flap cleavage, fluorescence, 15 min. Potency, µM (highest dose often 114 µM), without a hit: top-dose activity change, negative = inhibition, actives largely listed as inhibitors. 390,000 tested, 0.35% active; note: % is set by controls: 0 for no effect and ±100 for the full control effect; nearly all actives have a fitted effect of over 65% in size
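Steps: FEN1 (10 nM) dispensed; compound added by pin tool; 15 min at room temperature; substrate added to 50 nM final; reads at 0 min and 15 min; data normalized and fitted (four-parameter Hill).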
Pol eta inh – inhibitors of human DNA polymerase eta. Q9Y253. recombinant Pol eta, fluorescent DNA replication assay. Potency, µM (titrated, usually from 114 µM), without a hit: top-dose activity change, negative = inhibition, hits mostly inhibitors. 390,000 tested, 1.2% active; note: % is set by controls: 0 for no effect and ±100 for the full control effect
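Fluorescent replication assay: 50 nM final substrate added after a 15 min room-temperature compound preincubation with 10 nM enzyme. Signal taken at 0 min and again at 10 min.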
WRN inhibitor – inhibitors of human WRN helicase | Q14191 | WRN helicase unwinding, fluorescent forked duplex, kinetic | Potency, µM (top dose mostly 114 µM), for inactives: at the highest dose activity change, negative = inhibition, usual class: inhibitors | 360,000 tested, 0.46% active; note: % is set by controls: 0 for no effect and ±100 for the full control effect; nearly all actives have a fitted effect of over 55% in size
Target sequence (Q14191 whole entry, looked up): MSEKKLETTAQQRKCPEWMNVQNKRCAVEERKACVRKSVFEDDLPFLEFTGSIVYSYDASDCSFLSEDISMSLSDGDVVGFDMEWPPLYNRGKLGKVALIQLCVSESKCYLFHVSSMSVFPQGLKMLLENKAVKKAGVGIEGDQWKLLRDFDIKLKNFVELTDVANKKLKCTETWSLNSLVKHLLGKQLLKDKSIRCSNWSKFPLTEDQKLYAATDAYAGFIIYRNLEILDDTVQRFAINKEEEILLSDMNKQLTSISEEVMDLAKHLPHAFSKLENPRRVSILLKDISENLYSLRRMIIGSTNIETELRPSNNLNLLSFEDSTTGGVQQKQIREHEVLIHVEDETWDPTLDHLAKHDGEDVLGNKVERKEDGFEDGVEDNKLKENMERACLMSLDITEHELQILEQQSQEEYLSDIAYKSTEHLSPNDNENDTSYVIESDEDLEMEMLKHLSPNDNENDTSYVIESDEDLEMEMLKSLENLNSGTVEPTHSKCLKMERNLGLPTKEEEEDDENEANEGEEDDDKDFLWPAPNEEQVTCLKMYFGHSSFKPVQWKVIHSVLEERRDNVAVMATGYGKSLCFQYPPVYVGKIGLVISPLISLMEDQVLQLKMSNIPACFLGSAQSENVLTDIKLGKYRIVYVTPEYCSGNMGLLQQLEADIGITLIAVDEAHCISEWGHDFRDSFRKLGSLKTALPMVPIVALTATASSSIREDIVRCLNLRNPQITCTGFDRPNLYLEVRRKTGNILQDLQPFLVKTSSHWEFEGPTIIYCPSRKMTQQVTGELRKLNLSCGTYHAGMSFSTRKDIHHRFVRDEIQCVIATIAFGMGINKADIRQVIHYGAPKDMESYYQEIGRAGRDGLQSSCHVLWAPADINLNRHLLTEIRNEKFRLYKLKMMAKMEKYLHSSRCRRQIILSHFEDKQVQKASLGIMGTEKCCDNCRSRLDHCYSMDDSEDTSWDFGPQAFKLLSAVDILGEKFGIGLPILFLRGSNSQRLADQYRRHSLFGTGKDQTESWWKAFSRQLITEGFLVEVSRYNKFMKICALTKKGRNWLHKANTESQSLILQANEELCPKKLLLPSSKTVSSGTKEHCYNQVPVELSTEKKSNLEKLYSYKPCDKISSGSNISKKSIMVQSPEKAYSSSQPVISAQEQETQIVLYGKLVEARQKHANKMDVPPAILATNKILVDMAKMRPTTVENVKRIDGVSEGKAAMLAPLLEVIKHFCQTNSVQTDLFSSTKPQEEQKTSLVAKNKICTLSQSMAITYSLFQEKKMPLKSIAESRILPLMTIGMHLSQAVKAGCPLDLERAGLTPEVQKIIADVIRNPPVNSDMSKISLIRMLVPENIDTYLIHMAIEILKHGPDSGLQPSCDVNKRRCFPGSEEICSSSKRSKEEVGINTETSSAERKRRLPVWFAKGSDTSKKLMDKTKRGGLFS
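Primary qHTS, 1536-well format. 20 nM WRN + compound, 15 min RT; start with 100 nM forked fluorophore/quencher duplex, 2 mM ATP (final); kinetic read ex 525/em 598 nm.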
POLK inh – blocks human DNA polymerase kappa activity; Q9UBT6; 400,000 tested, 0.53% active; purified Pol kappa, fluorescent DNA synthesis assay, 10 min; AID 588579; Potency, µM (highest dose often 107 µM), for inactives: at the top dose activity, negative = inhibition, most hits filed as inhibitors; note: % is set by controls: 0 for no effect and ±100 for the full control effect
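Inhibition of 10 nM Pol kappa is measured by a fluorescent read-out at 0 and 10 min following addition of 50 nM substrate (final), with a 15-min room-temperature compound preincubation.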
The depositor's hits bear a star; ? = inconclusive; nt = no result shown; [ ] = dose if it differs, or a comment. Hits are enriched below; roughly 2.4% of the tested compounds scored in any of these assays. Calls come from the whole dose curve; as a rule, active = well fitted curve in the direction sought with a large enough effect; inconclusive = small, poorly fitted or top-dose-only effect, or another doubt; inactive = no such curve, though single readings can be large; an effect the other way counts as inactive or inconclusive. Potency is the fitted concentration of half-maximal effect.

SMILES	POLB inh	POLI inh	FEN1 inh	Pol eta inh	WRN inhibitor	POLK inh
O=C(Cc1ccccc1)Nc1sc2c(c1C(=O)Nc1ccccc1Cl)CCCC2	8%	9%	0%	-7%	nt	0%
CC(C)n1c(=S)[nH]c2c1c(=O)[nH]c(=O)n2C	21%	19%	14%	-19%	89µM*	-13%
O=C(CSc1cn(CCNC(=O)c2c(F)cccc2F)c2ccccc12)Nc1ccc2c(c1)OCCO2	36%	7%	-4%	-5%	nt	-4%
Cc1cccn2c(=O)c3cc(S(=O)(=O)c4ccc(F)cc4)c(=N)n(Cc4ccco4)c3nc12	?	11µM*	3%	-8%	-4%[57.1 µM]	?
Cc1nc2cc(N3CCOCC3)c(NC(=O)C3CC3)cc2c(=O)n1Cc1ccccc1	40%	?	8%	20µM*	-8%[57.1 µM]	?
O=C(Sc1n[nH]c(=O)[nH]c1=O)c1ccccc1	nt	?	1%	-12%	18µM*	0%
O=C(N/N=C/c1ccc([N+](=O)[O-])o1)C1CC1	18µM*	22µM*	9%	40µM*	1%[11.6 µM]	-28%
COc1cc2c(NC3CCN(C)CC3)nc(N3CCCN(C)CC3)nc2cc1OCCCCN(C)C	nt	?	28µM*	nt	nt	0%
O=c1[nH]c2ccc(S(=O)(=O)N3CCN(c4ccccc4)CC3)cc2[nH]c1=O	45µM*	40µM*	56µM*	79µM*	?	?
Cc1ccc(NC(=O)CCN2CCN(CCO)CC2)cc1C	0%	12%	2%	4%	nt	-10%
CN(C)c1ccc(/C=C/c2cc[n+](C)cc2)cc1	-1%	3%	?	-23%	79µM*	-20%
COc1ccc(-c2coc3c2c(C)cc2oc(=O)c(CC(=O)O)c(C)c23)cc1	12%	-6%	?	-14%	nt	-1%
CC(=O)Nc1ccc(/C(C)=N/NC(=O)c2ccc(F)cc2)cc1	31%	142%	-7%	-12%	-2%	-13%
Cn1nnnc1SCC1=C(C(=O)O)N2C(=O)[C@@H](NC(=O)[C@@H](O)c3ccccc3)[C@@H]2SC1	nt	nt	nt	nt	nt	-16%[12 µM]
O=[N+]([O-])c1ccc(NCCc2ccccc2)c(Br)c1	79µM*	-2%	-6%	-21%	-7%	-4%
COc1cccc(NC(=O)Cn2c(=O)n(CCCCC(=O)NCc3ccccc3Cl)c(=O)c3ccccc32)c1	0%	14%	14%	-11%	nt	-5%
COc1ccc2nc3sc(C(=O)NCCN4CCc5ccccc5C4)cc3cc2c1	20µM*	-12%	6%	?	2%	-26%
CC(C)C(=O)Nc1ccc(-c2nnc(-c3ccccc3)o2)cc1	45µM*	10%	-7%	1%	-7%	4%
C=C1C=CS(=O)(=O)N(Cc2ccccc2)C1	nt	5%	-7%	nt	nt	-2%
COc1cc2c(NC3CCN(C)CC3)nc(N3CCCN(C)CC3)nc2cc1OCCCN(C)C	nt	?	22µM*	nt	nt	-37%
O=C(Nc1ccc2cn[nH]c2c1)c1c(Cl)cccc1Cl	-8%	16%	-8%	-10%	-6%	-9%
CS(=O)(=O)c1ccccc1NC(=O)COc1ccccc1C(=O)Nc1ccccc1	nt	?	-2%	nt	nt	-29%
Cc1cc(=O)oc2cc(OCc3ccc(C(=O)N4CCN(c5ccccc5)CC4)cc3)ccc12	11µM*	121%	-3%	3%	-11%	-2%
Cc1ccc(Cn2c(CNC(=O)c3ccc(Cl)c([N+](=O)[O-])c3)nc3cccnc32)cc1	12%	3%	-11%	-19%	nt	-7%[60.1 µM]
Cc1cccc(CCNC(=O)c2cc3c(=O)[nH]c4ccc(C)cc4c3s2)c1	-13%	11%	-8%	-8%	nt	-13%
SMILES	POLB inh	POLI inh	FEN1 inh	Pol eta inh	WRN inhibitor	POLK inh
O=C(CCS(=O)(=O)c1ccccc1)Nc1nnc(C(F)(F)F)s1	50µM*	6%	3%	-10%	0%	0%
CC(=O)NCCNC(=O)CCCc1nnc2n(CCC(C)C)c(=O)c3sccc3n12	16%	4%	25%	17%	nt	6%
O=C(O)c1c(-c2ccccc2)oc2ccc(OCc3ccc(Cl)c(Cl)c3)cc12	?	5%	1%	?	nt	-30%
CCN(CCO)c1nc(SC)nc2c1sc1nc(-c3ccco3)c3c(c12)CCC3	7.1µM*	?	-9%	-15%	-13%	?
COC(=O)Cc1cc(=O)n(-c2nc3ccccc3[nH]2)[nH]1	79µM*	-12%	4%	-15%	-9%	-16%
Cc1ccccn1	nt	nt	nt	nt	nt	2%[19.4 µM]
CCCN1C(=O)c2[nH]nc(-c3ccc(F)cc3)c2C1c1ccc(O)c(OCC)c1 (centres undefined)	10%	-13%	-1%	-10%	nt	2%
CNCc1ccccc1Sc1cc(O)ccc1O	6%	?	?	-18%	32µM*	-16%
CNC(=O)C1(C(F)(F)F)CC(CCCO)CCCO1 (centres undefined)	nt	-10%	2%	nt	nt	-22%
COc1cc(CNC(=O)c2ccc3c(c2)N(C)C(=O)C2CCCCN32)cc(OC)c1OC (centres undefined)	0%	-2%	-4%	-1%	nt	-4%[60.1 µM]
CCC1C/C(=C\c2cccnc2)C(=O)/C(=C/c2cccnc2)C1 (centres undefined)	0%	22µM*	-6%	11µM*	?	-6%
O=C(C[N+]12CCCc3cccc(c31)CCC2)c1ccc2ccc3cccc4ccc1c2c34	nt	59%	45µM*	nt	nt	-11%
O=C(O)c1ccc(NC2=C(n3nnc4ccccc43)C(=O)c3ccccc3C2=O)cc1	1%	40µM*	12%	4%	-2%[11.6 µM]	-23%
CNS(=O)(=O)c1ccc2nc(NC(=O)/C=C/c3ccco3)sc2c1	?	50µM*	-24%	-1%	-9%	?
O=C1c2[nH]nc(-c3ccc(F)cc3)c2C(c2ccccc2F)N1c1ccccc1 (centres undefined)	-23%	12%	-118%	-22%	nt	-8%
O=C(COC(=O)c1ccc(S(=O)(=O)NCc2ccco2)cc1)NCc1ccccc1	nt	?	0%	-14%	-9%	?
CC(=O)/C=C/c1ccccc1Oc1c(F)c(F)nc(F)c1F	55%	?	-23%	-9%	-2%	-7%[60.1 µM]
COc1cc(CCC(O)CC(=O)CCc2ccccc2)ccc1O (centres undefined)	25µM*	79µM*	-13%	-12%	0%[11.6 µM]	-22%

Screens as filed in PubChem.
